Source: PubChem BioAssay AID2625 (National Center for Advancing Translational Sciences (NCATS), 2010)
Results filed as inconclusive are left out. Activity calls are given as the source filed them. Calls come from the whole dose curve; as a rule, active = well fitted curve in the direction sought with a large enough effect; inconclusive = small, poorly fitted or top-dose-only effect, or effect the other way, or another doubt; inactive = no such curve, though single readings can be large or run the other way.

Target: Pyruvate kinase PKLR (Homo sapiens) (UniProt P30613)
Test: Secondary LDH Assay for Activators of Human Liver Pyruvate Kinase: for Probe SAR;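 note: 0% = uninhibited enzyme rate and 100% = full activation by fructose bisphosphate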
Conditions: purified hPK-L, LDH-coupled NADH fluorescence kinetic; series mostly up to 58.2 µM; activity change, positive = activation: at the top concentration
Text: NIH Chemical Genomics Center [NCGC]
Matthew G. Vander Heiden, M.D., Ph.D. [Harvard Medical School, 77 Avenue Louis Pasteur, Boston, MA 02115]
Human pyruvate kinase liver (hPK-L)enzyme was supplied as a highly purified (>95% pure) preparation from Harvard Medical School and a secondary assay was used to evaluate compounds. This assay couples the formation of pyruvate from hPK-R using lactate dehydrogenase (LDH) and NADH. The depletion of NADH is followed in a fluorescent-based kinetic assay that follows the formation of pyruvate to lactate, as catalyzed LDH. Pyruvate kinase substrates, PEP and ADP, were present in the assay at 0.1 mM and 4 mM respectively. In this kinetic assay initial rates were determined by following the fluorescence of NADH depletion.
NCGC Assay Protocol Summary:
Three uL of substrate mix (final concentration, 50 mM Tris-Cl pH 8.0, 200 mM KCl, 15 mM MgCl2, 0.1 mM PEP, 4.0 mM ADP, and 0.2 mM NADH) was dispensed into black-solid 1536 well plates. 23 nL of compounds were delivered by a pin tool and 1 uL of enzyme mix (final concentrations, 10 nM hPK-L and 1 uM of LDH) was added. Plates were immediately placed in ViewLux (Perkin Elmer) and NADH fluorescence was determined at 30 second exposure intervals for between 3 and 6 minutes. Data were normalized to the uninhibited and EC100 activation using known activators such as fructose-bis-phosphate.

Pyruvate kinase PKLR (Homo sapiens), sequence (P30613 whole entry, looked up): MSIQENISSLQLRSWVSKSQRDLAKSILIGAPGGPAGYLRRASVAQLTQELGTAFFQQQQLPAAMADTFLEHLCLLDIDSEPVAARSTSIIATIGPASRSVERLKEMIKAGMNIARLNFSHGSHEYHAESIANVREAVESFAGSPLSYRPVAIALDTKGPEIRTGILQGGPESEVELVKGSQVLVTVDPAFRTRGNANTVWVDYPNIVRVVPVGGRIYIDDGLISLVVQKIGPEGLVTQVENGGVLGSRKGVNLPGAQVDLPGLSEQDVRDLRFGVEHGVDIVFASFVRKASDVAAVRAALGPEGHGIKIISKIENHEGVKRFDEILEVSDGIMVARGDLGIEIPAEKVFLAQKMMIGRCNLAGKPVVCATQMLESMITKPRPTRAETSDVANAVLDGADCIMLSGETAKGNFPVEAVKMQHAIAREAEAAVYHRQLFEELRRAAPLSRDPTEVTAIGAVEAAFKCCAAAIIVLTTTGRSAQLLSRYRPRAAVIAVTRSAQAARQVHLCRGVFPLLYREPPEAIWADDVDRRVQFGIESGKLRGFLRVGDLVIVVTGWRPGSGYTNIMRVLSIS

Activity change, positive = activation, inactive:
Cc1ccc(NS(=O)(=O)c2ccc3c(c2)CCC(=O)N3)cc1Cl 22.8%
Cc1ccc(NS(=O)(=O)c2ccc3[nH]c(=O)[nH]c3c2)cc1C 12.7%
COc1cccc(NS(=O)(=O)c2ccc3c(c2)CCC(=O)N3)c1 1.38%
N#Cc1ccc(NS(=O)(=O)c2ccc3c(c2)CCC(=O)N3)cc1 -11.8%
COc1ccc(S(=O)(=O)Nc2ccc(C)c(C)c2)cc1 13.1%
Cc1ccc2nc(-c3cccs3)c(Nc3ccccc3)n2c1 -18.5%
Cc1c(Cl)cccc1NS(=O)(=O)c1cc2c(cc1F)NC(=O)CC2 2.22%
Cc1ccc(-c2nc3ccc(Cl)cn3c2Nc2ccccc2)o1 -3.6%
Cc1ccc(NS(=O)(=O)c2ccc3c(c2)N(C)CCO3)cc1C 0.472%
CN=c1nc(-c2ccccc2)n(-c2ccccc2)s1 9.26%
O=C1c2ccccc2C(=O)N1c1cccc(=O)[nH]1 -7.14%
O=S1(=O)N=C(Oc2ccc(Cl)cc2)c2ccccc21 -14%
Cc1ccccc1OC1=NS(=O)(=O)c2ccccc21 -2.31%
O=C1c2ccccc2C(=O)N1c1cccc(Cl)c1 -11.2%
Cc1ccc(NS(=O)(=O)c2cc3c(cc2F)NC(=O)CC3)cc1Cl 19.9%
Cn1c2cc(S(C)=O)sc2c2cnn(Cc3cccc(O)c3)c(=O)c21 (stereo not given) 13.1%
O=C1c2ccccc2C(=O)N1c1ncccc1O -7.2%
Cc1ccc(NS(=O)(=O)c2cccc(F)c2)cc1C 0.953%
CCNc1cccc(S(=O)(=O)N2CCN(S(=O)(=O)c3ccc4c(c3)OCCO4)CC2)c1 -8.22%
COc1ccc(Nc2c(-c3ccc(C)o3)nc3ccccn23)cc1 -3.03%
Nc1cc(S(=O)(=O)N2CCN(S(=O)(=O)c3ccc4c(c3)OCCO4)CC2)ccn1 -4.84%
Cc1ccc(NS(=O)(=O)c2cc3c(cc2-c2ccccc2)NC(=O)CO3)cc1C -14.4%
O=S1(=O)N=C(Oc2ccccc2)c2ccccc21 -9.46% [at 82.8 µM]
COc1cccc(OC2=NS(=O)(=O)c3ccccc32)c1 9.2%
COc1cccc(N2C(=O)c3ccccc3C2=O)c1 -13.5%
COc1cc(N2C(=O)c3ccccc3C2=O)c2ncccc2c1 -4.25%
O=C1CCc2cc(S(=O)(=O)Nc3ccccn3)ccc2N1 -13.7%
Cc1ccc(NS(=O)(=O)c2cc3c(cc2Br)NC(=O)CO3)cc1C -0.908%
O=C1NS(=O)(=O)c2ccccc21 -2.32%
O=C1CCc2cc([S+](=O)([O-])NC3CCOCC3)ccc2N1 -17.9%
Cc1cc(C)n2c(Nc3ccccc3)c(-c3ccc(C)o3)nc2n1 -7.21%
O=C1CCc2cc(S(=O)(=O)Nc3ccc(Cl)c(Cl)c3)c(F)cc2N1 16.5%
Cc1ccc(NS(=O)(=O)c2ccc3c(c2)NC(=O)CO3)cc1C 10.8%
O=C1CCc2cc(S(=O)(=O)Nc3ccncc3)ccc2N1 13.1%
O=C1c2ccccc2C(=O)N1Cc1ccncc1 -2.36%
Cc1cc(NS(=O)(=O)c2ccc3c(c2)CCC(=O)N3)ccc1Cl -14.1%
CCCCN1C(=O)c2ccccc2C1=O -3.18%
O=C1c2ccccc2C(=O)N1c1cc(=O)c2ccccc2[nH]1 10.3%
O=C1c2ccccc2C(=O)N1c1cccc2cnccc12 -12.8%
COc1cccc(Cn2ncc3c4sc(S(C)=O)cc4n(C)c3c2=O)c1 (stereo not given) -7.39%
